Measured values from PubChem BioAssay (NCI).
The panel holds about 79,000 compounds, 15% with a hit somewhere; the sample as a whole holds those more often. No stated cut-off is given here; in the data, active means growth inhibition above about 70%; inactive means the rest.

Columns and labels:
[1] = NCI Yeast Anticancer Drug Screen. Data for the rad50 strain (AID 155);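 further: 0% = growth of vehicle-only cultures of the same strain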; details: S. cerevisiae rad50 strain growth inhibition; at 50.0 µM; hits give high values
Summary of the method: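 Compounds were tested on a yeast strain with an engineered DNA damage repair alteration; the reported value is growth inhibition normalised to vehicle treatment.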

[2] = NCI Yeast Anticancer Drug Screen. Data for the mec2-1 strain (AID 157); details: S. cerevisiae mec2-1 strain, at 50.0 µM, hits give high values
Summary of the method: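 Vehicle-treated cultures served as reference for growth inhibition of compound-exposed mec2-1 yeast.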

[3] = NCI Yeast Anticancer Drug Screen. Data for the sgs1 mgt1 strain (AID 161);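 further: 0% = growth of cultures given vehicle only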; details: S. cerevisiae sgs1 mgt1 strain, at 50.0 µM, hits give high values
Summary of the method: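 Inhibition of yeast growth, normalised to vehicle-treated controls, is reported for a strain bearing genetic alterations in DNA damage repair.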

[4] = NCI Yeast Anticancer Drug Screen. Data for the cln2 rad14 strain (AID 165);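 further: 0% = growth equal to vehicle treated cultures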; details: S. cerevisiae cln2 rad14 strain, at 50.0 µM, hits give high values
Summary of the method: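 Each compound was tested on cln2 rad14 yeast. Inhibition of growth was calculated against vehicle-exposed controls.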

[5] = NCI Yeast Anticancer Drug Screen. Data for the mlh1 rad18 strain (AID 175); details: S. cerevisiae mlh1 rad18 strain growth inhibition; at 50.0 µM; hits give high values
Summary of the method: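 Vehicle-treated cultures served as the reference for growth inhibition in a yeast strain carrying DNA damage repair alterations exposed to each compound.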

[6] = NCI Yeast Anticancer Drug Screen. Data for the bub3 strain (AID 167); details: S. cerevisiae bub3 mutant strain, at 50.0 µM, hits give high values
Summary of the method: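 Growth of a checkpoint-deficient yeast mutant is measured after compound exposure. Values represent inhibition relative to vehicle.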

Measured: growth inhibition

CCOC(=O)CC(c1ccc2c(c1)OCO2)c1cc(OC)c(OC)c(OC)c1 (stereo not given)
inactive: [1] -7.65% | [2] 24.9% | [3] -3% | [4] 0.45% | [5] 3.2%

Cc1ccc(S)c(C(O)(C(F)(F)F)C(F)(F)F)c1
inactive: [1] -4.75% | [2] 3.65% | [3] 11.7% | [4] 3.55% | [5] 23.2%

CCOC(=O)CNC(=O)C(CSSCC(NC(=O)OCc1ccccc1)C(=O)OC)NC(=O)C(NC(=O)OCc1ccccc1)C(C)C (stereo not given)
inactive: [1] 7.65% | [2] 21.3% | [3] 14.5% | [4] -1.65% | [5] 56.6%

CCCCCCCCCCCCCCCCCC(=O)OCC(COC1OC(CS(=O)(=O)O)C(O)C(O)C1O)OC(=O)CCCCCCCCCCCCCCCCC (stereo not given)
inactive: [1] 23.6% | [2] 18.4% | [3] 7.2% | [4] 3.25% | [5] 19.6%

CC1C(c2ccccc2)NC(c2ccccc2)C(C)C1(O)c1ccccc1 (stereo not given)
inactive: [1] 10.3% | [2] 5.3% | [3] 11.6% | [4] -23.1% | [5] 16.4%

C=C(C)c1ccccc1S(=O)(=O)c1ccccc1C(C)(C)O
inactive: [1] -23.4% | [2] 5.1% | [3] 6.25% | [4] 55.1% | [5] 9.1%

O=C(c1ccccc1)C(Br)C(Br)c1ccc([N+](=O)[O-])cc1 (stereo not given)
inactive: [1] 14.7% | [2] 39.9% | [3] 31.4% | [4] 24.2% | [5] 21.6%

c1ccc(CC2(Cc3ccccc3)SCCS2)cc1
inactive: [1] -11.7% | [2] 8.45% | [3] 6.55% | [4] 1.15% | [5] -6.05%

O=C1/C(=C/c2ccc(Cl)cc2)CCC1CNc1ccc(Cl)cc1 (stereo not given)
inactive: [1] 17.1% | [2] 0.25% | [3] -15.6% | [4] -2.8% | [5] -43.1%

O=C(c1ccc(Br)cc1)C(C(c1ccccc1)N1CCOCC1)N1CCOCC1 (stereo not given)
inactive: [1] 3.1% | [2] -1.1% | [3] -9.6% | [4] -19.5% | [5] 31.9%

COc1cc2c(c(OC)c1OC)-c1ccc(S(C)(=O)=O)c(=O)cc1[C@@H](NC(C)=O)CC2
inactive: [1] 3.25% | [2] -7.1% | [3] 3.2% | [4] 4.7% | [5] -44.4%

CC(C)=C1C(=O)N(C)C(=O)C1C(N)=O (stereo not given)
inactive: [1] 0.1% | [2] 1.85% | [3] -15.9% | [4] -6.05% | [5] 11.4%

CCOC(=O)c1cnc(N)nc1N
inactive: [1] 6.35% | [2] -16.1% | [3] -6.3% | [4] -88.3% | [5] 24.1%

CC1(c2cccc(N)c2)OCCO1
inactive: [1] 7.4% | [2] -7.2% | [3] 7.35% | [4] -7.9% | [5] 11.9%

CCOC(=O)COc1cc2c(cc1C(C)c1cc(OC)c(OC)c(OC)c1)OCO2 (stereo not given)
inactive: [1] 34.6% | [2] 2.2% | [3] 10.3% | [4] 18.1% | [5] 10.9%

COc1ccc(C2=NN(C(C)=O)C(c3cc(OC)c(OC)cc3N)S2)cc1OC (stereo not given) (tested in a mixture with another compound)
inactive: [1] 16.2% | [2] 17.1% | [3] 32.1% | [4] 19.6% | [5] 30.1%

C=CCc1cccc(C2N(Cc3ccc(OC)cc3OC)CCCN2Cc2ccc(OC)cc2OC)c1O
inactive: [1] 26.6% | [2] 7% | [3] -0.75% | [4] 16.6% | [5] 17.8%

CN1C2CCC1C1N=NN(c3cc(C(F)(F)F)cc(C(F)(F)F)c3)C1(N1CCOCC1)C2 (stereo not given)
inactive: [1] -20.9% | [2] -9.6% | [3] -27.7% | [4] 0.35% | [5] -21.8%

CC(O)c1ccccc1Br (stereo not given)
inactive: [1] -9.65% | [2] -15.1% | [3] -16.2% | [4] -13.4% | [5] -21%

COC(CNc1nc2c(s1)c1c(O)c3c(O)c(C)c4c(c32)C(=O)C(C)(O/C=C\C(OC)C(C)C(OC(C)=O)C(C)C(O)C(C)C(O)C(C)/C=C/C=C(/C)C(=O)N1)O4)OC (stereo not given)
inactive: [1] 6.15% | [2] -5.6% | [3] -13% | [4] 14.3% | [5] -4.65%

Nc1nc2ncc(=O)[nH]c2c(=O)[nH]1
inactive: [1] -35.1% | [2] -4.2% | [3] -8.55% | [4] -31.3% | [5] -8.4%

O=C1C(O)=C(c2ccccc2)C12CSC1(CS2)C(=O)C(O)=C1c1ccccc1 (stereo not given)
inactive: [1] 4.45% | [2] -1.55% | [3] -12.9% | [4] 5.4% | [5] 17.3%

CC(C)(C)c1ccc(C(=O)NCSCC(NC(=O)CCC(N)C(=O)O)C(=O)NCC(=O)O)cc1 (stereo not given)
inactive: [1] -10.4% | [2] 1% | [3] -10.7% | [4] -7.75% | [5] 14.8%

O=C(Nc1cccc(Cl)c1Cl)c1cc(/C=C/c2ccc([N+](=O)[O-])cc2)on1
inactive: [1] -21.2% | [2] 1.15% | [3] -12.8% | [4] 9.1% | [5] -3.85%

O=C(CCN1CCCCC1)c1cc2cc([N+](=O)[O-])ccc2oc1=O
inactive: [1] 55.1% | [2] 29.6% | [3] 23.2% | [4] -17.8% | [5] 32.6%

S=C(NCN1CCNCC1)C(=S)NCN1CCNCC1
inactive: [1] -14.2% | [2] -9.55% | [3] -6.1% | [4] -12.1% | [5] -9.6%

CCCCOB(OCCCC)OCCCC
inactive: [1] 6.1% | [2] -3.25% | [3] -12.6% | [4] 11.8% | [5] -21.9%

COC(=O)C1(CCCCCBr)CCCCCCCCCCC1=O (stereo not given)
inactive: [1] -8.6% | [2] -15.4% | [3] 24.1% | [4] 12.7% | [5] -34.5%

c1ccc(CCn2c(-c3ccccn3)nc3ccccc32)nc1
inactive: [1] 13.2% | [2] -4.25% | [3] 18.1% | [4] -24.5% | [5] 7.95%

COC(=O)C1OC2(CCCC3CC32)O[C@H]1C(=O)OC (stereo not given in full)
inactive: [1] -8.35% | [2] -10.2% | [3] -20.6% | [4] -13.2% | [5] 6.35%

CC(=O)/C(=C\c1ccccc1F)C(=O)CCN(C)C
inactive: [1] 7.95% | [2] 6.55% | [3] 8.05% | [4] 12.2% | [5] 28.3%

COc1ccc(NC(C)=O)cc1[N+](=O)[O-]
inactive: [1] -4.6% | [2] -7.7% | [3] -1.7% | [4] -13.3% | [5] 6.15%

Cc1ccccc1N1CCN(CC(O)Cc2ccccc2)CC1 (stereo not given)
inactive: [1] 19.6% | [2] 10% | [3] 12.1% | [4] -6.85% | [5] 21.1%

CC(CCl)NC(=O)Nc1cccc2c1CCCC2 (stereo not given)
inactive: [1] -12.5% | [2] 0.3% | [3] -3.9% | [4] -36% | [5] 18.8%

CC(C)=CCC/C(C)=C/CNc1ncnc2c1ncn2C1OC(CO)C(O)C1O (stereo not given)
inactive: [1] -4.3% | [2] 13.7% | [3] 6.6% | [4] -37% | [5] 27.6%

O=[N+]([O-])c1ccc2c(c1)Cc1cc(N(CBr)CBr)ccc1-2
inactive: [1] 6.35% | [2] 5.8% | [3] -1.4% | [4] -21.7% | [5] 18.9%

CC1(C)CCCC(OC(=O)c2ccc([N+](=O)[O-])cc2)C1 (stereo not given)
inactive: [1] 10.4% | [2] -17.5% | [3] -1.3% | [4] -2.05% | [5] -10.6%

O=C1C2C3CC4C5CC(C1C53)C42 (stereo not given)
inactive: [1] 4.85% | [2] -7.45% | [3] 3.35% | [4] 5.05% | [5] 1.7%

COC(=O)C(C)NC(=O)C(C)NC(=O)c1cc(OC)c(OC)c(OC)c1 (stereo not given)
inactive: [1] 28.2% | [2] 17.8% | [3] 17.4% | [4] 17.1% | [5] 15.8%

Cc1cc(O)c(Br)cc1C
inactive: [1] 5.35% | [2] -33% | [3] 9.15% | [6] 0.2% | [5] -9.45%

CCCCCCC(O)C/C=C\CCCCCCCC(=O)O (stereo not given)
inactive: [1] -14% | [2] -3.7% | [3] -30.9% | [6] -9.2% | [5] -15.9%

CCOC(=O)C1Sc2ccccc2N=C1C (stereo not given)
inactive: [1] 0% | [2] -15.8% | [3] -2.45% | [6] -10.6% | [5] 2.6%

CC(C)(C)C1CCC2c3c([nH]c4ccccc34)C3C(=O)N(c4ccc(Br)cc4)C(=O)C3C2C1 (stereo not given)
inactive: [1] 12.8% | [2] 11.8% | [3] 8.05% | [6] 13.8% | [5] 6.15%

CCOC(=O)C1CC(=O)N(Cc2ccccc2)C(=O)N1 (stereo not given)
inactive: [1] -11.1% | [2] 1.8% | [3] -17.6% | [6] 22.1% | [5] -3.5%

COc1cc(Br)c(Br)cc1Br
inactive: [1] 6.8% | [2] 4.35% | [3] -17.7% | [6] 4.9% | [5] 10.5%
